Reference: PubChem BioAssay (NCATS)
Records with an inconclusive call do not appear. The source made the active and inactive calls. Calls come from the whole dose curve; as a rule, active = well fitted curve in the direction sought with a large enough effect; inconclusive = small, poorly fitted or top-dose-only effect, or another doubt; inactive = no such curve, though single readings can be large; an effect the other way counts as inactive or inconclusive.

Assays:
[1] = Quantitative High-Throughput drug screen in 47 multiple myeloma cell lines against the NCATS MIPE library collection: EJM_DSMZ cell viability assay (AID 1918926; note: nearly all actives have a fitted effect of over 30% in size; note: potency is the fitted concentration of half-maximal effect)
How it was run: (§1)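 CellTiter-Glo luminescence (ATP) after 48 h compound exposure, 37C/5% CO2; 500 cells/well; MIPE 4.0 approved/investigational drugs pinned in; DMSO = 100%, media only = 0% viability.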

[2] = Quantitative High-Throughput drug screen in 47 multiple myeloma cell lines against the NCATS MIPE library collection: AMO1_DSMZ cell viability assay (AID 1918927; note: nearly all actives have a fitted effect of over 30% in size; note: potency is the fitted concentration of half-maximal effect)
How it was run: as §1

[3] = Quantitative High-Throughput drug screen in 47 multiple myeloma cell lines against the NCATS MIPE library collection: ARD_JJKsccE7 cell viability assay (AID 1918929; note: potency is the fitted concentration of half-maximal effect)
How it was run: as §1

[4] = Quantitative High-Throughput drug screen in 47 multiple myeloma cell lines against the NCATS MIPE library collection: KMM1_JCRB cell viability assay (AID 1918960); note: nearly all actives have a fitted effect of over 30% in size; note: potency is the fitted concentration of half-maximal effect
How it was run: (§2)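 Myeloma cells at 500 per well in 1536-well format treated with MIPE 4.0 library by pin transfer for 48 h at 37C, 5% CO2. Viability from ATP luminescence (CellTiter-Glo), normalized to DMSO (100%) and media-only (0%) wells.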

[5] = Quantitative High-Throughput drug screen in 47 multiple myeloma cell lines against the NCATS MIPE library collection: INA6_PLB cell viability assay (AID 1918965; note: nearly all actives have a fitted effect of over 55% in size; note: potency is the fitted concentration of half-maximal effect)
How it was run: (§3)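 We plated 500 myeloma cells per well, pinned in MIPE 4.0 compounds, and incubated for 48 hours at 37C. ATP was then quantified with CellTiter-Glo, with DMSO and media-only wells defining 100% and 0%.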

[6] = Quantitative High-Throughput drug screen in 47 multiple myeloma cell lines against the NCATS MIPE library collection: H1112_PLB cell viability assay (AID 1918967; note: nearly all actives have a fitted effect of over 30% in size; note: potency is the fitted concentration of half-maximal effect)
How it was run: as §1

[7] = Quantitative High-Throughput drug screen in 47 multiple myeloma cell lines against the NCATS MIPE library collection: KMS27_JCRB cell viability assay (AID 1918970); settings: KMS27 myeloma cells, CellTiter-Glo ATP viability, 48 h; viability (% of DMSO): at 45.8 µM (top of the series); note: nearly all actives have a fitted effect of over 30% in size; note: potency is the fitted concentration of half-maximal effect
How it was run: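 KMS27_JCRB myeloma cells, 500 per well, exposed 48 h at 37 C, 5% CO2 to MIPE 4.0 compounds. Viability from ATP by CellTiter-Glo luminescence, normalized to DMSO (100%) and medium-only (0%) wells.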

[8] = Quantitative High-Throughput drug screen in 47 multiple myeloma cell lines against the NCATS MIPE library collection: ARP1_JJKsccF8 cell viability assay (AID 1918928; note: nearly all actives have a fitted effect of over 40% in size; note: potency is the fitted concentration of half-maximal effect)
How it was run: as §2

[9] = Quantitative High-Throughput drug screen in 47 multiple myeloma cell lines against the NCATS MIPE library collection: Karpas620_DSMZ cell viability assay (AID 1918959); note: nearly all actives have a fitted effect of over 30% in size; note: potency is the fitted concentration of half-maximal effect
How it was run: (§4)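 Primary qHTS used for cherry-picking: cells at 500/well, library compounds for 48 h (37C, 5% CO2), luminescent ATP assay.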

[10] = Quantitative High-Throughput drug screen in 47 multiple myeloma cell lines against the NCATS MIPE library collection: JIM3_ECACC cell viability assay (AID 1918963; note: nearly all actives have a fitted effect of over 35% in size; note: potency is the fitted concentration of half-maximal effect)
How it was run: as §4

[11] = Quantitative High-Throughput drug screen in 47 multiple myeloma cell lines against the NCATS MIPE library collection: JJN3_DSMZ cell viability assay (AID 1918966; note: nearly all actives have a fitted effect of over 50% in size; note: potency is the fitted concentration of half-maximal effect)
How it was run: as §1

[12] = Quantitative High-Throughput drug screen in 47 multiple myeloma cell lines against the NCATS MIPE library collection: Karpas25_ECACC cell viability assay (AID 1918968; note: nearly all actives have a fitted effect of over 35% in size; note: potency is the fitted concentration of half-maximal effect)
How it was run: as §1

[13] = Quantitative High-Throughput drug screen in 47 multiple myeloma cell lines against the NCATS MIPE library collection: KHM11_PLB cell viability assay (AID 1918962); note: nearly all actives have a fitted effect of over 35% in size; note: potency is the fitted concentration of half-maximal effect
How it was run: as §4

[14] = Quantitative High-Throughput drug screen in 47 multiple myeloma cell lines against the NCATS MIPE library collection: JIM1_ECACC cell viability assay (AID 1918964; note: potency is the fitted concentration of half-maximal effect)
How it was run: as §1

[15] = Quantitative High-Throughput drug screen in 47 multiple myeloma cell lines against the NCATS MIPE library collection: Karpas417_ECACC cell viability assay (AID 1918961); settings: Karpas417 myeloma viability, CellTiter-Glo ATP luminescence, 48 h; viability (% of DMSO): at 45.8 µM (top of the series)
How it was run: as §3

CCOC(=O)[C@H]1O[C@H]1C(=O)N[C@@H](CC(C)C)C(=O)NCCC(C)C
inactive: Potency [1] | Potency [2] | Potency [3] | Potency [4] | Potency [5] | Potency [6] | Potency [7]

COc1cc2c(cc1OC)[C@@H]1Cc3ccc(OC)c(OC)c3CN1CC2
inactive: Potency [2] | Potency [3] | Potency [9] | Potency [10] | Potency [6] | Potency [7]
active: Potency [1] 10.5 µM | Potency [8] 13.2 µM | Potency [11] 20.9 µM | Potency [12] 16.6 µM

CC1CNc2c(cccc2S(=O)(=O)N[C@@H](CCCN=C(N)N)C(=O)N2CC[C@@H](C)C[C@@H]2C(=O)O)C1 (stereo partly drawn)
active: Potency [9] 23.5 µM | Potency [7] 14.8 µM
inactive: Potency [1] | Potency [3] | Potency [10] | Potency [5] | Potency [11] | Potency [6] | Potency [12]

Cc1ccc2c(=O)c3cccc(CC(=O)O)c3oc2c1C
active: Potency [1] 6.62 µM | Potency [5] 23.5 µM | Potency [6] 26.4 µM
inactive: Potency [2] | Potency [9] | Potency [4]

COc1ccc(C=CC(=O)Nc2ccccc2C(=O)O)cc1OC
active: Potency [5] 0.0019 µM
inactive: Potency [1] | Potency [3] | Potency [9] | Potency [4] | Potency [13] | Potency [10] | Potency [14] | Potency [6] | Potency [12] | Potency [7]

Oc1cc(O)cc(C=Cc2ccc(O)c(O)c2)c1
active: Potency [2] 11.8 µM | Potency [9] 5.26 µM | Potency [4] 13.2 µM | Potency [10] 14.8 µM | Potency [14] 16.6 µM | Potency [5] 2.96 µM | Potency [11] 16.6 µM | Potency [6] 13.2 µM | Potency [12] 7.43 µM | Potency [7] 18.7 µM

CCC[C@H](Nc1nc(-c2ccc(NC(=O)NCC)c(OC)c2)ncc1C)c1cccnc1
active: Potency [2] 0.001 µM | Potency [8] 0.0083 µM | Potency [3] 0.001 µM | Potency [4] 0.001 µM | Potency [5] 0.001 µM | Potency [11] 0.0235 µM | Potency [6] 0.0047 µM | Potency [7] 0.001 µM
inactive: Potency [13]

Cc1c(-c2cccc3c(CCCOc4cccc5ccccc45)c(C(=O)O)n(Cc4cccnc4)c23)c(COc2ccc(N3CCN([S+](=O)([O-])N(C)C)CC3)cc2)nn1C
inactive: Potency [2] | Potency [3] | Potency [9] | Potency [4] | Potency [15] | Potency [14] | Potency [7]
active: Potency [13] 20.9 µM | Potency [5] 16.6 µM | Potency [6] 20.9 µM | Potency [12] 20.9 µM

COc1ccc(CCN(C)CCCOc2ccc(S(=O)(=O)c3[nH]c4ccccc4c3C(C)C)cc2)cc1OC
inactive: Potency [2] | Potency [8] | Potency [3] | Potency [9] | Potency [4]
active: Potency [10] 18.7 µM | Potency [5] 16.6 µM | Potency [6] 18.7 µM

CN1CCC[C@H]1CCO[C@](C)(c1ccccc1)c1ccc(Cl)cc1
active: Potency [5] 18.7 µM | Potency [12] 13.2 µM
inactive: Potency [8] | Potency [3] | Potency [4]

COc1ccc2cc1Oc1ccc(cc1)C[C@H]1c3cc(c(OC)cc3CCN1C)Oc1c(OC)c(OC)cc3c1[C@H](C2)N(C)CC3
active: Potency [2] 7.43 µM | Potency [9] 5.26 µM | Potency [4] 5.9 µM | Potency [10] 18.7 µM | Potency [5] 18.7 µM | Potency [6] 20.9 µM | Potency [12] 20.9 µM | Potency [7] 3.72 µM

C[C@@H]1[C@H](C)CC[C@]2(C(=O)O)CC[C@]3(C)C(=CC[C@@H]4[C@@]5(C)CC[C@H](O)C(C)(C)[C@H]5CC[C@]43C)[C@@H]12
inactive: Potency [2] | Potency [3] | Potency [9] | Potency [4] | Potency [13] | Potency [10] | Potency [6] | Potency [12] | Potency [7]
active: Potency [8] 42.9 µM

FC(F)(F)c1ccc(C=Cc2nc(COc3ccc(CCCCn4ccnn4)cc3)co2)cc1
active: Potency [2] 0.0105 µM | Potency [3] 0.001 µM | Potency [10] 0.332 µM | Potency [14] 0.0074 µM | Potency [5] 0.0132 µM | viability (% of DMSO) [7] 74.6%

CC(=O)OCC(=O)[C@@]1(O)CC[C@H]2[C@@H]3CCC4=CC(=O)C=C[C@]4(C)[C@@H]3[C@@H](O)C[C@@]21C
inactive: Potency [4] | Potency [15] | Potency [14] | Potency [6] | Potency [7]
active: Potency [5] 7.43 µM | Potency [12] 0.526 µM

C[C@@H](O[C@H]1OCCN(Cc2n[nH]c(=O)[nH]2)[C@@H]1c1ccc(F)cc1)c1cc(C(F)(F)F)cc(C(F)(F)F)c1
inactive: Potency [3] | Potency [7]
active: Potency [2] 5.9 µM | Potency [8] 26.4 µM | Potency [9] 7.43 µM | Potency [10] 23.5 µM | Potency [5] 20.9 µM

C[C@H]1COC2=C1C(=O)C(=O)c1c2ccc2c1CCCC2(C)C
inactive: Potency [3] | Potency [4]
active: Potency [8] 16.6 µM | Potency [10] 23.5 µM | Potency [5] 14.8 µM | Potency [12] 4.69 µM

CNc1nc(-c2ccc3c(N)n[nH]c3c2)cc(N2C[C@@H](C(=O)NC3CCCCC3)CC[C@@H]2C)n1
active: Potency [2] 20.9 µM | Potency [8] 11.8 µM | Potency [3] 8.33 µM | Potency [9] 20.9 µM | Potency [10] 6.62 µM | Potency [5] 2.09 µM | Potency [12] 2.09 µM | Potency [7] 10.5 µM
